This note sets out measurements from the supplement of paper PMC11172423.

Structures are written as SMILES.

For one test, the system named is Madurella mycetomatis MM55. The test can be described thus: growth relative to untreated control; higher = less inhibition, active = 20 or less. Conditions: 25 µM. As to the method:
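Hyphal fragments of M. mycetomatis MM55 or F. senegalensis CBS197.79 in RPMI 1640/MOPS were exposed to each MMV COVID Box or Global Health Priority Box compound at 100 or 25 µM for 7 days at 37 °C. Viability was read with MTS (490 nm, M. mycetomatis) or resazurin (600 nm, F. senegalensis), background-corrected with a medium-only control and expressed as % growth relative to the untreated growth control. Inhibition of more than 80% was taken as growth inhibition.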
For the molecule `Cc1nc(N(C)C)nc(OC(=O)N(C)C)c1C`, the growth is 109% (inactive).

As to `CN1C2CCC1CC(C#N)C2` (stereo not given), the growth is 85.6% (inactive).

For the molecule `O=[N+]([O-])/C=C1\NCCCS1`, the growth is 94% (inactive).

`O=[N+]([O-])/N=C1\NCCN1Cc1ccc(Cl)nc1`: the growth is 92.8% (inactive).

As to `CN(C)CCn1c(Nc2cc(Cl)cc(C(F)(F)F)c2)nc2cnc(NC3CCCC3)cc21`, the growth was 39.6% (inactive).

For `CCC(CC)c1cccc(OC(=O)NC)c1.CCCC(C)c1cccc(OC(=O)NC)c1`, the growth was 96.3% (inactive).

For `Clc1ccc(C(OCCN2CCCCC2)c2ccccc2)cc1` (stereo not given), the growth is 120% (inactive).

For `CCc1nn(C)c(C(=O)NCc2ccc(Oc3ccc(C)cc3)cc2)c1Cl`, the growth is 66.4% (inactive).

For `CN1COCN(Cc2cnc(Cl)s2)/C1=N/[N+](=O)[O-]`, the growth was 87.9% (inactive).

As to `CC1(Nc2ncc3nc(Nc4cc(Cl)cc(C(F)(F)F)c4)n(C4CCNC4)c3n2)CC1` (stereo not given), the growth is 6.99% (active).

`CC1(C)C(/C=C(\Cl)c2ccc(Cl)cc2)C1C(=O)OC(C#N)c1ccc(F)c(Oc2ccccc2)c1` (stereo not given): the growth is 119% (inactive).

Regarding `Clc1cc(Cl)cc(Nc2nc3cnc(NC4CCCC4)cc3n2C2CCNC2)c1` (stereo not given), the growth is 7.86% (active).

Take `NCCc1cn(S(=O)(=O)c2c(Cl)nc3sccn23)c2ccccc12`: the growth was 79.9% (inactive).

Regarding `CN/C(=N/CC1CCOC1)N[N+](=O)[O-]` (stereo not given), the growth was 90.9% (inactive).

For `Cc1sc2c(c1C)C(c1ccc(Cl)cc1)=N[C@@H](CC(=O)OC(C)(C)C)c1nnc(C)n1-2`, the growth was 97.1% (inactive).

As to `CC[C@@H](C(=O)[C@@H](C)[C@@H](O)[C@H](C)[C@@H]1O[C@@H]([C@@H](CC)C(=O)O)CC[C@@H]1C)[C@H]1O[C@]2(C=C[C@@H](O)[C@]3(CC[C@@](C)([C@H]4CC[C@](O)(CC)[C@H](C)O4)O3)O2)[C@H](C)C[C@@H]1C`, the growth is 124% (inactive).

Turning to `O=C1C=C(N(Cc2ccc(Cl)nc2)CC(F)F)CO1`, the growth is 92.5% (inactive).

For `CNC(=O)Oc1cccc2ccccc12`, the growth was 95.8% (inactive).

With `CC1(C)CNC(=NN=C(C=Cc2ccc(C(F)(F)F)cc2)C=Cc2ccc(C(F)(F)F)cc2)NC1`, the growth is 104% (inactive).

In the case of `CNCCn1c(Nc2cc(Cl)cc(C(F)(F)F)c2)nc2cnc(NC3CC(F)(F)C3)cc21`, the growth is 22.2% (inactive).

Still in this test, the particulars now being: 100 µM.
As to `Cc1nc(N(C)C)nc(OC(=O)N(C)C)c1C`, the growth was 137% (inactive).

For `CN1C2CCC1CC(C#N)C2` (stereo not given), the growth was 117% (inactive).

Turning to `O=[N+]([O-])/C=C1\NCCCS1`, the growth was 122% (inactive).

On to `O=[N+]([O-])/N=C1\NCCN1Cc1ccc(Cl)nc1`, for which the growth was 98.3% (inactive).

Regarding `CN(C)CCn1c(Nc2cc(Cl)cc(C(F)(F)F)c2)nc2cnc(NC3CCCC3)cc21`, the growth is 124% (inactive).

`CCC(CC)c1cccc(OC(=O)NC)c1.CCCC(C)c1cccc(OC(=O)NC)c1`: the growth was 147% (inactive).

Regarding `Clc1ccc(C(OCCN2CCCCC2)c2ccccc2)cc1` (stereo not given), the growth was 4.6% (active).

Turning to `CCc1nn(C)c(C(=O)NCc2ccc(Oc3ccc(C)cc3)cc2)c1Cl`, the growth is 120% (inactive).

`CN1COCN(Cc2cnc(Cl)s2)/C1=N/[N+](=O)[O-]`: the growth is 126% (inactive).

On to `CC1(Nc2ncc3nc(Nc4cc(Cl)cc(C(F)(F)F)c4)n(C4CCNC4)c3n2)CC1` (stereo not given), for which the growth is 6.62% (active).

Regarding `CC1(C)C(/C=C(\Cl)c2ccc(Cl)cc2)C1C(=O)OC(C#N)c1ccc(F)c(Oc2ccccc2)c1` (stereo not given), the growth is 119% (inactive).

As to `Clc1cc(Cl)cc(Nc2nc3cnc(NC4CCCC4)cc3n2C2CCNC2)c1` (stereo not given), the growth is 6.79% (active).

With `NCCc1cn(S(=O)(=O)c2c(Cl)nc3sccn23)c2ccccc12`, the growth is 2.9% (active).

As to `CN/C(=N/CC1CCOC1)N[N+](=O)[O-]` (stereo not given), the growth is 125% (inactive).

On to `Cc1sc2c(c1C)C(c1ccc(Cl)cc1)=N[C@@H](CC(=O)OC(C)(C)C)c1nnc(C)n1-2`, for which the growth is 4.14% (active).

Take `CC[C@@H](C(=O)[C@@H](C)[C@@H](O)[C@H](C)[C@@H]1O[C@@H]([C@@H](CC)C(=O)O)CC[C@@H]1C)[C@H]1O[C@]2(C=C[C@@H](O)[C@]3(CC[C@@](C)([C@H]4CC[C@](O)(CC)[C@H](C)O4)O3)O2)[C@H](C)C[C@@H]1C`: the growth is 70.3% (inactive).

In the case of `O=C1C=C(N(Cc2ccc(Cl)nc2)CC(F)F)CO1`, the growth is 114% (inactive).

As to `CNC(=O)Oc1cccc2ccccc12`, the growth is 85.3% (inactive).

Turning to `CC1(C)CNC(=NN=C(C=Cc2ccc(C(F)(F)F)cc2)C=Cc2ccc(C(F)(F)F)cc2)NC1`, the growth is 106% (inactive).

Turning to `CNCCn1c(Nc2cc(Cl)cc(C(F)(F)F)c2)nc2cnc(NC3CC(F)(F)C3)cc21`, the growth is 6.62% (active).
